In the supplement of paper PMC13380429:

Tested on: Vero E6 infected with SARS-CoV-2
Assay: inhibition of SARS-CoV-2 cytopathic effect; higher = more antiviral protection, active = above 15
Details: 48 h

Measured: inhibition of SARS-CoV-2 cytopathic effect

O=C(O)/C=C1\CCCc2ccccc2[C@H]1O (racemic)
inactive: 1 nM 0.95% | 8.33 nM 1.44% | 100 nM 1.65% | 833.33 nM 1.72% | 10000 nM 4.1%

CCCCCCOC(=O)CCC(=O)CN [hexaminolevulinate]
inactive: 1 nM -0.29% | 8.33 nM 0.97% | 100 nM 1.79% | 833.33 nM 1.44% | 10000 nM 5.39%

COP(=O)(OC)OC(c1ccc(Cl)cc1)P(=O)(OC)OC (stereo not given) [mifobate]
inactive: 1 nM -4.41% | 8.33 nM -10.9% | 100 nM -3.08% | 833.33 nM -2.04% | 10000 nM -5%
